Hits are enriched below; roughly 4% of the tested compounds scored in any of these assays.
D1 agonist = activates the human D1 dopamine receptor; 360,000 tested, 1% active; activation, % at 2 µM; P21728; AID 504660; HEK293 T-REx D1 cells, calcium flux, agonist mode; further: 0% is about no effect
Target sequence (P21728 whole entry, looked up): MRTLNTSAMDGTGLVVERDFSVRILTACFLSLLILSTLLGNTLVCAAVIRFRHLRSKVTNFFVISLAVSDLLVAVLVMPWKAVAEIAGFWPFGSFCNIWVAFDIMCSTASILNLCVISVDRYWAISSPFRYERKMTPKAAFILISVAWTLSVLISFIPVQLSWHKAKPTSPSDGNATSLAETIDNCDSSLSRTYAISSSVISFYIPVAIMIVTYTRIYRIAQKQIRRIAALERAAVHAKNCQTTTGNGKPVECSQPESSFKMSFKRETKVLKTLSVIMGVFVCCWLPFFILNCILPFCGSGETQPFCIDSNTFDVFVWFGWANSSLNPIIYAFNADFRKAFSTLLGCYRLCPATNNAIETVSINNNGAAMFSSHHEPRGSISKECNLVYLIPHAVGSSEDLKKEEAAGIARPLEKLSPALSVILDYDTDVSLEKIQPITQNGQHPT
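Tetracycline-induced HEK293 TREx D1 cells, force-coupled to calcium signalling, were dye-loaded with a no-wash calcium kit. Compound was pin-added after a 10 s baseline. Fluorescence was read kinetically at 1 cycle/s for 180 s, with calcium rises flagged as agonism.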
GRP78 ERSR act = inducers of ER stress response in human glioma cells; U87-MG GRP78 promoter luciferase reporter, 16 h; Potency, µM, for inactives: at the top dose activation, usual class: activators; 420,000 tested, 0.02% active; AID 602332; active means well fitted activation curve with a large enough effect; further: potency means the concentration at half of the fitted maximal effect; series mostly up to about 76 µM; % of control where 0% means no effect; nearly all actives have a fitted effect of over 35% in size
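Stably transfected U87-MG glioma cells carrying a GRP78-based luciferase sensor; 16 h compound incubation. Luminescence end-point read 10 min after Bright-Glo addition at room temperature.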
TRHR enhancer = allosteric enhancers of human TRH receptor. P34981. 360,000 tested, 0.66% active. TRHR cells, fluo-8 calcium fluorescence, EC20 TRH enhancement. enhancement, % at 2 µM; in the data active means enhancement above about 30%; further: 0% is about no effect
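TRHR-expressing cells loaded with fluo-8 calcium dye were read kinetically (ex 480/em 530) during compound addition, then stimulated with an EC20 of TRH (10 nM final). Enhancement of the Gq-mediated intracellular calcium response was scored.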
D1 PAM = human D1 dopamine receptor positive modulation | P21728 | HEK293 TREx D1 cells, calcium flux, dopamine EC20 potentiation | potentiation, % at 10 µM | 360,000 tested, 0.036% active | AID 504651; in the data active means potentiation above about 30%; further: 0% is about no effect
D1 antagonist = blocks dopamine activation of the human D1 receptor; 360,000 tested, 3.2% active; P21728; activity change, negative = inhibition, % at 10 µM; HEK293 TREx D1 cells, calcium flux, dopamine EC80; stronger effect = lower value; in the data active means activity change below about -30%; further: on the % scale 0 is the no-effect control and ±100 the full control effect
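Inducible Hek293 Trex D1 cells (tetracycline, overnight, 30 C). Calcium dye 30–90 min RT. Antagonist mode: EC80 dopamine added after 180 s compound read.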
TRHR agonist = activates the human TRH receptor | 360,000 tested, 0.18% active | AID 493084 | activation, % at 2 µM | TRHR cells, calcium flux fluo-8, FDSS agonist mode; further: 0% is about no effect
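Agonist-mode FDSS calcium read (Ex 480/Em 530, 1 s cycles) in 1536-well TRHR cells with fluo-8 dye, after 10-cycle baseline and 23 nL compound addition; TRH at EC20 (10 nM final) added afterwards for the enhancer phase.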
* = called active by the depositor; / = not tested or not shown; ! = a repeat was not active. Unless noted, no stated cut-off is given here; in the data, active means activation above about 30%; inactive means the rest.

SMILES | D1 agonist | GRP78 ERSR act | TRHR enhancer | D1 PAM | D1 antagonist | TRHR agonist
C=C(NCc1ccccc1)c1ccccc1O | / | -3% | / | / | / | /
CN(C[C@H](Cc1ccccc1)N(C[C@H](Cc1ccccc1)N(CC1(c2ccccc2)CC1)N=O)N=O)N=O | 1 | -3% | -2 | 2 | 12 | 0
CCOc1ccc(NC(=O)C2CCN(C(=O)NC3CCCCC3)CC2)cc1 | -1 | -3% | 6 | 4 | -35* | 0
COC(=O)C12CC3(CCC4C5C(C(OCc6ccccc6)C41)C52)OCCO3 (configuration not stated) | / | -5% | / | / | / | /
CC(=O)c1cccc(Nc2cc(C)nc3ccc(C)cc23)c1 | -1 | -5% | -1 | -20 | -40* | 0
CC(=O)Nc1ccc(S(=O)(=O)N2CCc3ccccc3C2)cc1 | 1 | -5% | -8 | -8 | -34* | 1
Cc1ccccc1C(=O)Nc1cccc(OCc2cc(=O)n3c4c(sc3n2)CCCC4)c1 | 3 | -1% | 32* | -2 | -15 | -1
CCOc1ncccc1C(=O)OCC(=O)Nc1ccc(C)c(S(=O)(=O)N2CCOCC2)c1 | 1 | 0% | -4 | 0 | -16 | -1
CCOc1ccc(-c2nc(CSCC(=O)NCc3ccc(C)cc3)c(C)o2)cc1 | 5 | -6% | 11 | -3 | 0 | 0
Cc1ccc(NC(=S)NCc2ccccc2)cc1S(=O)(=O)N1CCCCC1 | 33* | 1% | -4 | -6 | -35* | -1
COc1cccc(NC(=O)COC(=O)Cn2c(C)csc2=O)c1 | 3 | -1% | -1 | / | -94* | 0
Cc1nn(-c2ccccc2)c2c1C(=O)N(c1ccccc1)C(=O)C(C)(C)C2 | 2 | -2% | -5 | -3 | -40* | -1
CCOC(=O)C(C)N1C(=O)S/C(=C/c2cc(C)n(-c3ccccn3)c2C)C1=O (configuration not stated) | 1 | -7% | 4 | -2 | -45* | 1
O=C(COC(=O)Cc1cccs1)Nc1ccc(OC(F)(F)F)cc1 | 0 | -4% | -7 | -2 | -7 | 0
O=C(O)COc1ccc(/C=N/NC(=O)C(O)(c2ccccc2)c2ccccc2)cc1 | 1 | -2% | 6 | -4 | 19 | 1
OCCN1CCN(c2ncnc3c2c(-c2ccccc2)cn3-c2ccc(F)cc2)CC1 | 4 | -2% | -1 | -14 | 11 | 2
CCc1nc2cc(C(=O)N3CCC[C@H]3C(=O)OC)cc(NC(=O)c3ccccc3OC)c2n1C | / | -4% | / | / | / | /
CCOC(=O)c1ccccc1NC(=O)COC(=O)C(CC(C)C)NC(N)=O (configuration not stated) | 2 | -1% | 41* | -2 | -2 | -1
CCCN(CCC)C(=O)Cn1c(=O)n(-c2cccc(OC)c2)c(=O)c2c3c(sc21)CCCC3 | -2 | -2% | -12 | 1 | -5 | -2
CN(C)c1ccc(/C=C/N2C=CCc3c2ccc2ccccc32)cc1 | / | -11% | / | / | / | /
O=C(NCc1cn(-c2ccccc2)nc1-c1ccccc1)c1cccc([N+](=O)[O-])c1 | 2 | 2% | -6 | -10 | -33* | 0
COc1cc(C)c(Cl)c(C)c1S(=O)(=O)NC1CC(C)(C)NC(C)(C)C1 | 8 | -3% | 39* | -4 | -5 | 1
Cc1ccc(Nc2nc(-c3sc(C)nc3C)cs2)cc1 | 0 | 4% | 3 | -3 | -14 | 0
Cc1ccc(N2C(=O)c3ccccc3C2(O)c2ccccc2)cc1 (configuration not stated) | / | 1% | / | / | / | /
N=C(N=C(N)N)N1CCc2ccccc21 | 1 | 8% | 2 | -7 | -37* | 0
SMILES | D1 agonist | GRP78 ERSR act | TRHR enhancer | D1 PAM | D1 antagonist | TRHR agonist
CCOC(=O)Cc1csc(NC(=S)NC(=O)c2ccccc2Br)n1 | 61* | -5% | 5 | -4 | -27 | 13
O=C(CCCN1C(=O)S/C(=C/c2ccccc2)C1=S)Nc1ccc(C(=O)O)cc1 | 4 | -1% | -1 | -2 | -40* | 0
CCN(CC)S(=O)(=O)c1ccc(Oc2ccc(S(=O)(=O)N(CC)CC)cc2)cc1 | 31* | 2% | -2 | -5 | -26 | 2
O=C(O)c1ccc(N/N=C/c2cccc(F)c2)cc1 | 2 | -11% | 3 | 5 | -1 | 0
N#C/C(=C/c1ccc(N2CCCCC2)o1)C(=O)Nc1ccc(Cl)cc1 | 420* | 1% | 0 | -18 | -3 | 165*
O=C(NCCC(=O)N1CCN(c2ncccn2)CC1)c1ccccc1Cl | 3 | 1% | 14 | -1 | -1 | 1
COc1cccc(-c2cc3nc(C)c(C)c(N4CCN(C(=O)c5ccoc5)CC4)n3n2)c1 | / | 0% | / | / | / | /
O=C(O)c1ccc(N/N=C/c2ccc(OC(=O)c3cccc(Cl)c3)cc2)cc1 | 37* | -18% | 0 | -7 | -36* | 1
Cc1cccc(-c2noc(-c3ccc4c(c3)OCO4)n2)c1 | 10 | -8% | -4 | -2 | -45* | 0
O=C(NCc1ccccc1)c1nc2ccccc2s1 | 3 | 3% | 2 | -4 | -39* | 0
O=C(CN1C(=O)NC2(CCCC2)C1=O)OCCOc1ccccc1 | 1 | 8% | 9 | 0 | 4 | 0
COc1ccc(CCNC(=O)COC(=O)CSc2ccc([N+](=O)[O-])cc2)cc1OC | 6 | -3% | -7 | -9 | -45* | 3
O=C(NNc1nc2cc3c(cc2s1)OCO3)c1cccc(F)c1 | 6 | -1% | -4 | -4 | -18 | 2
COc1ccc(NC(=O)CCS(=O)(=O)c2ccc(Br)s2)cc1 | 0 | -1% | 4 | -4 | -37* | -1
COc1cccc(CNC(=O)CN(c2ccc(C(C)C)cc2)S(=O)(=O)c2c(C)n[nH]c2C)c1 | 3 | -2% | -2 | 0 | -19 | -1
COc1ccc(C2CC(O)(c3ccccc3)Oc3cc(C)c(Cl)c(C)c32)cc1 (configuration not stated) | / | 6% | / | / | / | /
C[C@@H]1/C=C\CC(=O)OC[C@H]2O[C@@H](C=C[C@@H]2O)[C@H](C)/C=C\CC(=O)OC1 | / | -6% | / | / | / | /
CNC(=O)N(O)C1N(/N=C/c2ccc(N(C)C)cc2)C(=S)SC1(C)C (configuration not stated) | 2 | 0% | -8 | -4 | -13 | 0
CCN1CCCC1CNC(=O)c1cnn(-c2nccc(-c3cccs3)n2)c1C1CC1 (configuration not stated) | / | -1% | / | / | / | /
O=C(Nc1cccc(F)c1)C1CCN(c2nnnn2-c2ccccc2)CC1 | 3 | 0% | -9 | -4 | -30* | 0
CCN(C(=O)COC(=O)CCS(=O)(=O)c1ccc(C)cc1)C1CCS(=O)(=O)C1 (configuration not stated) | 5 | -2% | 1 | -4 | -4 | 0
CCCC(=O)Nc1ccc(C(=O)/C=C/c2ccc(SC)cc2)cc1 | 16 | 6% | 7 | -13 | -48* | 0

Screens (PubChem)
